{
  "source": "the OligoGym collection",
  "data": [
    {"biological_target": "CCNA1", "assay": "pooled miR-30 sensor sort-seq; sequence = guide strand", "conditions": "shRNA", "values": [
      {"sequence": "TAGAACTTTCAGAAGCAAGTGT", "sensor-assay potency score (higher = more potent)": 0.493},
      {"sequence": "TTTGTGTATGTATCATCGGTGA", "sensor-assay potency score (higher = more potent)": -0.746},
      {"sequence": "TATATCTCTTCATATTTCGAAG", "sensor-assay potency score (higher = more potent)": -1.14},
      {"sequence": "TTGCTTGCTGAGGTCGATGGGG", "sensor-assay potency score (higher = more potent)": -0.835},
      {"sequence": "TTGTAAACAACATTAGTTGATC", "sensor-assay potency score (higher = more potent)": -0.494},
      {"sequence": "TGATATAGACAAACTCGTCTAC", "sensor-assay potency score (higher = more potent)": 0.267},
      {"sequence": "TAACAGTTGTCGTTTTGTGTAT", "sensor-assay potency score (higher = more potent)": -0.217},
      {"sequence": "TTTCACTTAATGAATACCCTGT", "sensor-assay potency score (higher = more potent)": 1.11},
      {"sequence": "TTTTGTGTATGTATCATCGGTG", "sensor-assay potency score (higher = more potent)": 0.2}
    ]},
    {"biological_target": "CCNG1", "assay": "pooled miR-30 sensor sort-seq; sequence = guide strand", "conditions": "shRNA", "values": [
      {"sequence": "TTAACTCTACACACTTCTGTGC", "sensor-assay potency score (higher = more potent)": 0.175},
      {"sequence": "TTCTATTGATTTTACAGCCAAA", "sensor-assay potency score (higher = more potent)": -1.32},
      {"sequence": "TAGCATTTCACATTTAGGCTTT", "sensor-assay potency score (higher = more potent)": 0.478},
      {"sequence": "TTTGACTTTCCAACACACCTTC", "sensor-assay potency score (higher = more potent)": 0.153},
      {"sequence": "TTCAGTTGAGCTTCTAGTCTTT", "sensor-assay potency score (higher = more potent)": 0.39},
      {"sequence": "TTGGCTGACATCTAGACTCCTG", "sensor-assay potency score (higher = more potent)": 0.244},
      {"sequence": "TTAGTCTTGCAGTCATTCTGAG", "sensor-assay potency score (higher = more potent)": -0.381},
      {"sequence": "TAGTCTTGCAGTCATTCTGAGG", "sensor-assay potency score (higher = more potent)": -1.44},
      {"sequence": "TTTGGATACAAGCTCTTGCCAG", "sensor-assay potency score (higher = more potent)": -0.48},
      {"sequence": "TTGGATACAAGCTCTTGCCAGA", "sensor-assay potency score (higher = more potent)": -0.511},
      {"sequence": "TTTAGACAGGAATCTGTCCAGT", "sensor-assay potency score (higher = more potent)": -0.19},
      {"sequence": "TCTGAAGACATTCTATTCCTTC", "sensor-assay potency score (higher = more potent)": -0.269},
      {"sequence": "TTAGCTTTGATTTGAATGCTTC", "sensor-assay potency score (higher = more potent)": 0.215},
      {"sequence": "TTCAACTTCTGAACATTTGGTT", "sensor-assay potency score (higher = more potent)": 0.69},
      {"sequence": "TTCTGTTAACTCTACACACTTC", "sensor-assay potency score (higher = more potent)": -0.348},
      {"sequence": "TTGACTTTCCAACACACCTTCT", "sensor-assay potency score (higher = more potent)": -0.557},
      {"sequence": "TTTTAGACAGGAATCTGTCCAG", "sensor-assay potency score (higher = more potent)": 0.0176},
      {"sequence": "TACATTTGTGAAATGTTGCTTT", "sensor-assay potency score (higher = more potent)": 0.17},
      {"sequence": "TAGTCTCAAACCACAGACCTTT", "sensor-assay potency score (higher = more potent)": -0.816},
      {"sequence": "TTAGTCTCAAACCACAGACCTT", "sensor-assay potency score (higher = more potent)": -1.23},
      {"sequence": "TTCATTTTAGACAGGAATCTGT", "sensor-assay potency score (higher = more potent)": 0.0756}
    ]},
    {"biological_target": "CD180", "assay": "pooled miR-30 sensor sort-seq; sequence = guide strand", "conditions": "shRNA", "values": [
      {"sequence": "TACACTGAGAACTAATTTCTTG", "sensor-assay potency score (higher = more potent)": -0.423},
      {"sequence": "TTTAACTGCAAAAAATAGCAGA", "sensor-assay potency score (higher = more potent)": -0.349},
      {"sequence": "TTGGTCTTCGTGATAGTCCCAT", "sensor-assay potency score (higher = more potent)": 0.105},
      {"sequence": "TAAATTAATGGTGCTCTGCTGG", "sensor-assay potency score (higher = more potent)": -0.664},
      {"sequence": "TAGTAGAGTTCTGCAGACCATT", "sensor-assay potency score (higher = more potent)": -1.3},
      {"sequence": "TTTAACATTATTGCCATTGAAG", "sensor-assay potency score (higher = more potent)": -1.17},
      {"sequence": "TAGAGATGTAGTGTATAGCATT", "sensor-assay potency score (higher = more potent)": -1.05},
      {"sequence": "TTGTGTTTGGTAGAGTGTCAGG", "sensor-assay potency score (higher = more potent)": -0.807},
      {"sequence": "TAGCTGAGGACATTCTTTGAAT", "sensor-assay potency score (higher = more potent)": -0.948},
      {"sequence": "TGAAGTAGGTTGGTCTTCGTGA", "sensor-assay potency score (higher = more potent)": -0.298}
    ]}
  ]
}
